Data taken from publication PMC8384837, “Expanding the binding specificity for RNA recognition by a PUF domain”.

Experiments:
Assay in all cases: yeast three-hybrid, YBZ-1, SC-Leu-His + 0.5 mM 3-AT, 4 days
Details in all cases: tags: N-Gal4 AD-HA kept; label: inside an RPR1-promoter hybrid RNA with tandem MS2 sites; ssRNA
PUM1 PUF domain R3-AKE = PUM1 PUF domain R3-AKE (Homo sapiens, UniProt Q14671 828-1176, C935A;R936K;Q939E)
Procedure, shortened: (§1)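 A centromeric plasmid in strain YBZ-1 co-expressed Pumilio-1 PUF domain libraries, randomized at the three base-contacting residues of each repeat, with matching RNA elements; the strain carries a LexA–MS2 coat fusion and a HIS3 reporter. After four days on SC-Leu (input) or SC-Leu-His + 0.5 mM 3-AT (selection), the repeat regions were PCR-amplified and Illumina-sequenced. The interaction score is the log change in variant frequency from input to selection, using log2 and a pseudocount of 1 where absent.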

PUM1 PUF domain R3-RIS = PUM1 PUF domain R3-RIS (Homo sapiens, UniProt Q14671 828-1176, C935R;R936I;Q939S)
Procedure, shortened: as §1

PUM1 PUF domain R8-KYT = PUM1 PUF domain R8-KYT (Homo sapiens, UniProt Q14671 828-1176, N1122K;Q1126T)
Procedure, shortened: as §1

PUM1 PUF domain R8-KRN = PUM1 PUF domain R8-KRN (Homo sapiens, UniProt Q14671 828-1176, N1122K;Y1123R;Q1126N)
Procedure, shortened: as §1

PUM1 PUF domain R5-PGY = PUM1 PUF domain R5-PGY (Homo sapiens, UniProt Q14671 828-1176, C1007P;R1008G;Q1011Y)
Procedure, shortened: as §1

PUM1 PUF domain R6-VFA = biological target: T1, PUM1 PUF domain R6-VFA (Homo sapiens, UniProt Q14671 828-1176, N1043V;Y1044F;Q1047A)
T1 sequence: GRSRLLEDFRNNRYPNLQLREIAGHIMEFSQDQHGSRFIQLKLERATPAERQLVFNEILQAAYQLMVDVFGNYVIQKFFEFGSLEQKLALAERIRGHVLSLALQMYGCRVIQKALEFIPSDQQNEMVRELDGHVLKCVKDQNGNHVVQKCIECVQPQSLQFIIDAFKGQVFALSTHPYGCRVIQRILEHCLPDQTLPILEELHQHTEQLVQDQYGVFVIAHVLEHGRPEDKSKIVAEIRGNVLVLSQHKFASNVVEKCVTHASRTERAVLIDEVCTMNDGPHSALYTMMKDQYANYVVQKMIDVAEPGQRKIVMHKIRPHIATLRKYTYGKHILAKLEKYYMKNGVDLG
Procedure, shortened: as §1

PUM1 PUF domain R4-HRG = PUM1 PUF domain R4-HRG (Homo sapiens, UniProt Q14671 828-1176, N971H;H972R;Q975G)
Procedure, shortened: as §1

PUM1 PUF domain R8-RNR = PUM1 PUF domain R8-RNR (Homo sapiens, UniProt Q14671 828-1176, N1122R;Y1123N;Q1126R)
Procedure, shortened: as §1

PUM1 PUF domain R8-RFG = PUM1 PUF domain R8-RFG (Homo sapiens, UniProt Q14671 828-1176, N1122R;Y1123F;Q1126G)
Procedure, shortened: as §1

PUM1 PUF domain R8-THR = PUM1 PUF domain R8-THR (Homo sapiens, UniProt Q14671 828-1176, N1122T;Y1123H;Q1126R)
Procedure, shortened: as §1

PUM1 PUF domain R8-PFW = PUM1 PUF domain R8-PFW (Homo sapiens, UniProt Q14671 828-1176, N1122P;Y1123F;Q1126W)
Procedure, shortened: as §1

PUM1 PUF domain R5-DFT = PUM1 PUF domain R5-DFT (Homo sapiens, UniProt Q14671 828-1176, C1007D;R1008F;Q1011T)
Procedure, shortened: as §1

PUM1 PUF domain R5-SVS = PUM1 PUF domain R5-SVS (Homo sapiens, UniProt Q14671 828-1176, C1007S;R1008V;Q1011S)
Procedure, shortened: as §1

PUM1 PUF domain R5-DHA = PUM1 PUF domain R5-DHA (Homo sapiens, UniProt Q14671 828-1176, C1007D;R1008H;Q1011A)
Procedure, shortened: as §1

PUM1 PUF domain R1-HMR = PUM1 PUF domain R1-HMR (Homo sapiens, UniProt Q14671 828-1176, S863H;R864M;Q867R)
Procedure, shortened: as §1

PUM1 PUF domain R5-RSC = PUM1 PUF domain R5-RSC (Homo sapiens, UniProt Q14671 828-1176, C1007R;R1008S;Q1011C)
Procedure, shortened: as §1

PUM1 PUF domain R5-SER = PUM1 PUF domain R5-SER (Homo sapiens, UniProt Q14671 828-1176, C1007S;R1008E;Q1011R)
Procedure, shortened: as §1

PUM1 PUF domain R5-AKR = PUM1 PUF domain R5-AKR (Homo sapiens, UniProt Q14671 828-1176, C1007A;R1008K;Q1011R)
Procedure, shortened: as §1

PUM1 PUF domain R4-NNW = PUM1 PUF domain R4-NNW (Homo sapiens, UniProt Q14671 828-1176, H972N;Q975W)
Procedure, shortened: as §1

PUM1 PUF domain R4-TNQ = PUM1 PUF domain R4-TNQ (Homo sapiens, UniProt Q14671 828-1176, N971T;H972N)
Procedure, shortened: as §1

GGCUAGAACUAGUGGAUCCCCCGGCGCCCGGCGGCUCGAGCCCGGGUAAGUGUAAGUAGUCUGCAUGCCGCCGGGCGCCAUGCCUGCAGGUCGACUCUAGAAAACAUG
binding signal (PUM1 PUF domain R3-AKE): 2.98 log2 enrichment (interaction score)
binding signal (PUM1 PUF domain R3-RIS): 3.17 log2 enrichment (interaction score)

GGCUAGAACUAGUGGAUCCCCCGGCGCCCGGCGGCUCGAGCCCGGGUAAGUGUAAAUAGUCUGCAUGCCGCCGGGCGCCAUGCCUGCAGGUCGACUCUAGAAAACAUG
binding signal (PUM1 PUF domain R8-KYT): 2.68 log2 enrichment (interaction score)
binding signal (PUM1 PUF domain R8-KRN): 2.98 log2 enrichment (interaction score)
binding signal (PUM1 PUF domain R5-PGY): 4.47 log2 enrichment (interaction score)
binding signal (PUM1 PUF domain R6-VFA): 2.89 log2 enrichment (interaction score)
binding signal (PUM1 PUF domain R4-HRG): 3.06 log2 enrichment (interaction score)
binding signal (PUM1 PUF domain R8-RNR): 0.57 log2 enrichment (interaction score)
binding signal (PUM1 PUF domain R8-RFG): 4.85 log2 enrichment (interaction score)
binding signal (PUM1 PUF domain R8-THR): 2.7 log2 enrichment (interaction score)

GGCUAGAACUAGUGGAUCCCCCGGCGCCCGGCGGCUCGAGCCCGGGUAAGCGUAAAUAGUCUGCAUGCCGCCGGGCGCCAUGCCUGCAGGUCGACUCUAGAAAACAUG
binding signal (PUM1 PUF domain R8-KYT): 2.81 log2 enrichment (interaction score)
binding signal (PUM1 PUF domain R8-RNR): 2.37 log2 enrichment (interaction score)
binding signal (PUM1 PUF domain R8-RFG): 6.69 log2 enrichment (interaction score)
binding signal (PUM1 PUF domain R8-PFW): 3.6 log2 enrichment (interaction score)
binding signal (PUM1 PUF domain R8-THR): 3.22 log2 enrichment (interaction score)

GGCUAGAACUAGUGGAUCCCCCGGCGCCCGGCGGCUCGAGCCCGGGUAAGUGUGAAUAGUCUGCAUGCCGCCGGGCGCCAUGCCUGCAGGUCGACUCUAGAAAACAUG
binding signal (PUM1 PUF domain R5-DFT): 3.29 log2 enrichment (interaction score)
binding signal (PUM1 PUF domain R5-SVS): 3.48 log2 enrichment (interaction score)
binding signal (PUM1 PUF domain R5-DHA): 2.38 log2 enrichment (interaction score)

GGCUAGAACUAGUGGAUCCCCCGGCGCCCGGCGGCUCGAGCCCGGGUAAGUGAAAAUAGUCUGCAUGCCGCCGGGCGCCAUGCCUGCAGGUCGACUCUAGAAAACAUG
binding signal (PUM1 PUF domain R6-VFA): 6.94 log2 enrichment (interaction score)

GGCUAGAACUAGUGGAUCCCCCGGCGCCCGGCGGCUCGAGCCCGGGUAAGUGUAAAUCGUCUGCAUGCCGCCGGGCGCCAUGCCUGCAGGUCGACUCUAGAAAACAUG
binding signal (PUM1 PUF domain R1-HMR): 3.35 log2 enrichment (interaction score)

GGCUAGAACUAGUGGAUCCCCCGGCGCCCGGCGGCUCGAGCCCGGGUAAGUGUUAAUAGUCUGCAUGCCGCCGGGCGCCAUGCCUGCAGGUCGACUCUAGAAAACAUG
binding signal (PUM1 PUF domain R5-RSC): 3.18 log2 enrichment (interaction score)
binding signal (PUM1 PUF domain R5-DHA): 4.01 log2 enrichment (interaction score)

GGCUAGAACUAGUGGAUCCCCCGGCGCCCGGCGGCUCGAGCCCGGGUAAGUGUCAAUAGUCUGCAUGCCGCCGGGCGCCAUGCCUGCAGGUCGACUCUAGAAAACAUG
binding signal (PUM1 PUF domain R5-SER): 3.79 log2 enrichment (interaction score)
binding signal (PUM1 PUF domain R5-RSC): 3.02 log2 enrichment (interaction score)
binding signal (PUM1 PUF domain R5-AKR): 5.56 log2 enrichment (interaction score)

GGCUAGAACUAGUGGAUCCCCCGGCGCCCGGCGGCUCGAGCCCGGGUAAGUGUAAUUAGUCUGCAUGCCGCCGGGCGCCAUGCCUGCAGGUCGACUCUAGAAAACAUG
binding signal (PUM1 PUF domain R3-RIS): 3.36 log2 enrichment (interaction score)

GGCUAGAACUAGUGGAUCCCCCGGCGCCCGGCGGCUCGAGCCCGGGUAAGUGUACAUAGUCUGCAUGCCGCCGGGCGCCAUGCCUGCAGGUCGACUCUAGAAAACAUG
binding signal (PUM1 PUF domain R4-HRG): 2.09 log2 enrichment (interaction score)
binding signal (PUM1 PUF domain R4-NNW): 4.15 log2 enrichment (interaction score)

GGCUAGAACUAGUGGAUCCCCCGGCGCCCGGCGGCUCGAGCCCGGGUAAGUGUAUAUAGUCUGCAUGCCGCCGGGCGCCAUGCCUGCAGGUCGACUCUAGAAAACAUG
binding signal (PUM1 PUF domain R4-TNQ): 4.92 log2 enrichment (interaction score)
binding signal (PUM1 PUF domain R4-HRG): 2.71 log2 enrichment (interaction score)
